Source: PubChem BioAssay (National Center for Advancing Translational Sciences (NCATS))
DT40 TDP1 no CPT – qHTS for Inhibitors of human tyrosyl-DNA phosphodiesterase 1 (TDP1): qHTS in cells in absence of CPT. DT40 Tdp1-/- hTDP1 cells, no CPT, ATP luminescence, 48 h. Potency, µM (doses to about 46.2 µM), inactives show top-dose activity change, negative = growth inhibition, usual class: inhibitors. 420,000 compounds, 15% hits. AID 686978, 2013; also: % is scaled to controls: 0 for no effect and ±100 for the full control effect; nearly all actives have a fitted effect of over 55% in size
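Chicken DT40 Tdp1-/- cells stably complemented with human TDP1 were seeded at 400 cells/well with DMSO in place of 20 nM camptothecin. After compound pinning, cells grew at least 48 hr at 37 °C; viability read by CellTiter-Glo luminescence.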
TGFb SMAD3 inh – blocks TGF-b signaling; Potency, µM (titrated, usually from 46.1 µM), inactives show at the highest dose activity, negative = inhibition, actives largely listed as inhibitors; HepG2 CAGA-GFP TGF-b/SMAD3 reporter, GFP fluorescence, 18 h; TGF-beta stimulated, 500 pg/mL final; 410,000 compounds, 1.2% hits; also: % is scaled to controls: 0 for no effect and ±100 for the full control effect; nearly all actives have a fitted effect of over 65% in size
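Per well, imaged GFP fluorescence of HEPG2 CAGA-GFP cells gives the signal; cells get compound, then TGF-beta (500 pg/mL final), 18 h at 37 degrees C; %Activity versus -TGF-beta and +DMSO controls.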
HepG2 tox – counter-screen for TGF-b inhibitors: cytotoxicity in HepG2 cells | AID 588856 | HepG2 CAGA-GFP viability, ATP luminescence, 18 h | Potency, µM (highest dose often 46.1 µM), inactives show at the top dose activity change, negative = cytotoxicity, most hits filed as cytotoxic | 410,000 compounds, 0.76% hits
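HepG2 CAGA-GFP cells (1000/well, DMEM with 1% FBS) received compound, then TGF-beta at 500 pg/mL final, and were incubated 18 hours at 37 degrees C. Viability was read by CellTiter-Glo luminescence. Media-only wells were set as complete cell-killing and DMSO as no toxicity.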
ATXN viability – viability counter-screen for ATXN expression inhibitors | S2 cells (HEK-293 line with an ATXN2-luciferase reporter) viability, CellTiter-Fluor protease fluorescence, 24 h | Potency, µM (highest dose often 56.7 µM), most hits filed as cytotoxic | 400,000 compounds, 0.49% hits | AID 651635; also: nearly all actives have a fitted effect of over 40% in size
ATXN2 expr inh – inhibitors of ATXN2 expression; AID 1745845; Potency, µM (series often up to 57 µM), for the others: top-dose activity change, negative = inhibition, actives largely listed as inhibitors; HEK-293 ATXN2-luciferase reporter, luminescence, 24 h; 360,000 compounds, 0.72% hits; also: % is scaled to controls: 0 for no effect and ±100 for the full control effect; nearly all actives have a fitted effect of over 55% in size
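ATXN2-luciferase reporter cells (luciferase flanked by upstream and downstream ATXN2 gene portions) were treated 24 h at 37 °C with compounds at up to 57 uM. SteadyGlo luminescence gave expression; GF-AFC fluorescence gave viability.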
DT40 TDP1 CPT – growth inhibition of DT40 Tdp1-/-;hTDP1 cells with camptothecin (screen for TDP1 inhibitors); Potency, µM (titrated, usually from 46.2 µM), inactives show top-dose activity change, negative = growth inhibition, actives largely listed as inhibitors; 420,000 compounds, 12% hits; chicken DT40 Tdp1-/-;hTDP1 cells + 20 nM CPT, ATP luminescence, 48 h; also: % is scaled to controls: 0 for no effect and ±100 for the full control effect; nearly all actives have a fitted effect of over 55% in size
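Cell growth measured by CellTiter-Glo luminescence after a minimum 48 h, 37 C compound exposure with 20 nM CPT in Tdp1-knockout DT40 cells stably expressing hTDP1, seeded 400/well; qHTS titration format.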
The depositor's hits bear a star; i = inactive; u = inconclusive; x = no result given. A selection: hits, their analogues and other compounds. The true share with any hit is near 17%. Calls follow the shape of the dose curve; as a rule, active = well fitted curve in the direction sought with a large enough effect; inconclusive = small, poorly fitted or top-dose-only effect, or another doubt; inactive = no such curve, though single readings can be large; an effect the other way counts as inactive or inconclusive. Potency is read from the fitted curve at half-maximal effect.

SMILES | DT40 TDP1 no CPT | TGFb SMAD3 inh | HepG2 tox | ATXN viability | ATXN2 expr inh | DT40 TDP1 CPT
O=C(CSc1nnc(CNC(=O)c2c(F)cccc2Cl)o1)NCc1ccccc1 | -29.8% | -10.2% | -3.5% | i | 3.3% | u
CCc1nc2cccnc2n1-c1ccc(CC(=O)NCCOC)cc1 | -6.1% | 7.0% | -2.6% | i | x | -2.6%
OC1CCC(Nc2ncnc3sccc23)CC1 (centres undefined) | u | -3.8% | -5.0% | i | 0.8% | -14.5%
c1ccc2c(c1)-c1nc3ccccc3cc1C2N1CCCCC1 (centres undefined) | 16.4µM* | 3.1% | 7.0% | u | x | 16.4µM*
CN1C(=O)C2(SCC(=O)N2c2cccc(C(F)(F)F)c2)c2ccccc21 (centres undefined) | x | 10.2% | 4.8% | u | -6.0% | x
CC1CCN(C(C)C(=O)Nc2ccccc2-c2ccccc2)CC1 (centres undefined) | u | u | -29.6% | i | u | u
O=C(NC(C(=O)N/N=C/c1ccccn1)c1n[nH]c(=O)c2ccccc12)c1ccccc1 (centres undefined) | 3.5% | -8.3% | 4.3% | i | 19.9% | -0.5%
CCc1nn(CC(=O)N2CCN(c3ccc(OC)cc3)CC2)c(=O)c2cc3occc3n12 | 3.9% | -2.9% | -2.6% | i | 10.2% | -16.7%
Cc1cc2cc(CCNC(=O)c3cccs3)c(=O)[nH]c2cc1C | u | u | -46.2% | u | 33.4% | u
O=C1CC(c2cc([N+](=O)[O-])ccc2Cl)c2c(ccc3ccccc23)N1 (centres undefined) | 14.6µM* | u | 5.5% | u | 21.5% | 16.4µM*
CC1=C(C(=O)OCc2ccccc2)C(c2ccc3ccccc3c2)NC(=O)N1CCCC(=O)O (centres undefined) | -27.4% | 10.1% | 2.1% | i | 4.0% | 0.7%
Cc1ccnc(NC(=O)c2ccc([N+](=O)[O-])o2)c1 | u | u | -63.2% | i | 45.8% | 20.6µM*
Cc1ccc(-c2cc(C(=O)NCCCN3CCCC3)c3ccccc3n2)cc1C | 29.1µM* | -23.9% | -26.7% | i | -39.0% | u
COc1ccc(OC)c(N(CC(=O)N2CCN(Cc3ccccc3)CC2)S(C)(=O)=O)c1 | -13.8% | -7.6% | -6.3% | i | x | -19.3%
CC(=O)c1ccc(OCC(=O)N2CCCCC2)cc1 | 4.7% | x | x | i | 46.5% | 2.9%
CCN(C(=O)C1CCN(c2ncnc3c2nc2n3CCCCC2)CC1)c1cccc(Cl)c1 | u | 11.2µM* | -22.0% | x | x | u
CCOC(=O)c1sc(NC(=O)c2cc(-c3ccccc3)nc3ccccc23)c(C#N)c1C | 5.8µM* | u | -4.0% | u | u | 7.31µM*
COc1ccc(-n2c(-c3ccc(Br)cc3)c[n+]3c2CCCCC3)cc1 | 1.84µM* | -23.8% | -6.7% | i | u | 1.84µM*
Cc1ccc(C(=O)Nc2nnc(-c3ccco3)o2)cc1C | 14.6µM* | -9.8% | -6.2% | i | 4.7% | 23.1µM*
C=CCSc1ncc(C(=O)OCC)c(N)n1 | 2.3% | -0.8% | -5.3% | i | 38.8% | -5.3%
COc1cc(/C=N\NC(=O)c2ccc(Cl)cc2)ccc1Oc1ccc([N+](=O)[O-])cn1 | -19.6% | -9.4% | 1.2% | i | -21.8% | -3.6%
CN1CCN(C(=O)Cn2c(-c3cccs3)cc3cc(Cl)ccc32)CC1 | 23.1µM* | -1.8% | -26.4% | u | u | u
Cc1ccccc1C(=O)Nc1cc2c(cc1N1CCOCC1)n(C)c(=O)n2C | u | 1.5% | -14.9% | i | 4.8% | u
Cc1nc2ccccc2cc1OCc1ccccc1 | 16.4µM* | -21.9% | -19.0% | i | 1.9% | 11.6µM*
CCOc1ccccc1CNC(=O)c1ccc(NC(=O)C2=CSCCO2)cc1 | 23.1µM* | -28.9% | -48.0% | i | x | u
SMILES | DT40 TDP1 no CPT | TGFb SMAD3 inh | HepG2 tox | ATXN viability | ATXN2 expr inh | DT40 TDP1 CPT
CCOC(=O)c1ccc2c(c1)N(Cc1cc(C)ccc1C)C(=O)c1ccccc1S2(=O)=O | 16.4µM* | -14.0% | 1.0% | i | -7.3% | u
COCCCNC(=S)N/N=C/c1ccccc1O | 0.581µM* | 1.78µM* | -57.5% | u | x | 2.59µM*
CC(C)(C)c1ccc(C(=O)Nc2cc(-c3ccccc3)nn2-c2ccccc2)cc1 | u | -0.9% | 5.5% | i | 5.6% | -25.1%
COc1ccc(OCC(O)Cn2c(N3CCCCC3)nc3c2c(=O)[nH]c(=O)n3C)cc1 (centres undefined) | u | 13.2% | -5.2% | i | x | -25.9%
Cc1ccc(-c2nnc(SCC(=O)N3CC(C)CC(C)C3)o2)cc1C (centres undefined) | 20.6µM* | -4.1% | -1.7% | u | -21.6% | 25.9µM*
COc1ccc(CCCNC(=O)C2(C)Cc3c(-c4ccc5c(c4)OCO5)ccnc3O2)cc1 (centres undefined) | 5.8µM* | u | -31.8% | u | -21.8% | 5.17µM*
CC1C(=O)C(C)C(c2cc(Cl)ccc2O)NC1c1cc(Cl)ccc1O (centres undefined) | -73.4% | u | -144.3% | x | 25.1µM* | u
CSc1nc(N)nc2c1ncn2CC(=O)NCCCc1ccccc1 | 14.6µM* | 2.0% | -26.9% | i | -7.9% | u
O=C(c1cc(COc2c(F)cccc2F)on1)N1CCC(c2ccncc2)CC1 | 9.2µM* | -16.0% | -24.7% | u | -9.5% | 9.2µM*
CCNC(=O)CC1C(=O)N(c2ccc(F)cc2)C(=O)N1CCOC (centres undefined) | -1.3% | 7.9% | -7.5% | i | 7.4% | 6.7%
CCCOc1ccc2c(c1)C(=NN=C(N)N)c1cc(OCCC)ccc1-2 | 23.1µM* | u | -104.0% | 25.1µM* | 20µM* | 25.9µM*
CCNC(=O)C1CCCN(C(=O)c2ccc(OC)c(OC)c2)CC1 (centres undefined) | 7.7% | 1.9% | 2.9% | i | 13.5% | 20.4%
COc1ccc(-c2cc(C(F)(F)F)n3nc(-c4ccc(Cl)cc4)cc3n2)cc1OC | u | -0.5% | 9.8% | i | 13.4% | -25.9%
O=C1COc2ccc(-c3cc(-c4ccc(F)cc4)c4c(n3)-c3cc(Cl)ccc3OC4)cc2N1 | u | 3.0% | 0.9% | i | -0.5% | u
O=C(CCl)N(O)c1ccc(C=Cc2ccccc2)cc1 | 0.206µM* | u | -70.6% | 6.7µM* | u | 0.13µM*
